Bioassay records as filed in PubChem BioAssay.
Most compounds without a hit are left out; they make up all but 11% or so of the library.
ERK AVP inh = qHTS Assay for Inhibitors of the ERK Signaling Pathway using a Homogeneous Screening Assay; HEK293-V1b, vasopressin-stimulated pERK AlphaScreen; Potency, µM (doses to about 57.5 µM), without a hit: at the highest dose activity, negative = inhibition, usual class: inhibitors; 0.99% of 72,000 active; AID 995, 2007; further: nearly all actives have a fitted effect of over 55% in size
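Overnight-seeded V1b-HEK293 cells in 1% FBS got compound, then vasopressin (25 nM final, 5 min, 37C), then lysis buffer. AlphaScreen detection of phospho-ERK; activity normalized to basal and full-stimulation controls.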
Luciferase inh = qHTS Assay for Inhibitors of Firefly Luciferase. Luciferin 4-monooxygenase (Photinus pyralis), P08659. 2.2% of 72,000 active. purified firefly luciferase, luminescence, 8 min. Potency, µM (titrated, usually from 57.1 µM), for the others: top-dose activity change, negative = inhibition, hits mostly inhibitors; further: nearly all actives have a fitted effect of over 40% in size
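Titration-based qHTS; buffer 50 mM imidazole pH 7.2, 50 mM KCl, 7 mM MgCl2, 10 uM ATP, 0.01% Tween 20, 0.05% BSA; luciferase/luciferin detector mix added after compound; 8 min, ambient; luminescence.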
ALOX15 inhib = qHTS Assay for Inhibitors of 15-hLO (15-human lipoxygenase). purified 15hLO-1, xylenol orange hydroperoxide absorbance. AID 887, 2007. Potency, µM (series often up to 57.1 µM), for inactives: at the top dose activity change, negative = inhibition, hits mostly inhibitors. 1.4% of 74,000 active; further: nearly all actives have a fitted effect of over 55% in size
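Readout: Fe(III)-xylenol orange absorbance, 573-to-405 nm ratio as reaction progress. Enzyme 40 nM purified human 15hLO-1, substrate 50 uM arachidonic acid, 6 min RT after 15 min compound preincubation; Hepes pH 7.5 buffer with Triton X-100.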
HADH2 inh = qHTS Assay for Inhibitors of HADH2 (Hydroxyacyl-Coenzyme A Dehydrogenase, Type II). 3-hydroxyacyl-CoA dehydrogenase type-2 (Homo sapiens), Q99714. recombinant HADH2, NADH fluorescence, beta-hydroxybutyryl-CoA. Potency, µM (doses to about 57.1 µM), for the others: at the top dose activity change, negative = inhibition, usual class: inhibitors. 3.4% of 73,000 active; further: nearly all actives have a fitted effect of over 60% in size
Target sequence (Q99714 whole entry, looked up, one chain of several): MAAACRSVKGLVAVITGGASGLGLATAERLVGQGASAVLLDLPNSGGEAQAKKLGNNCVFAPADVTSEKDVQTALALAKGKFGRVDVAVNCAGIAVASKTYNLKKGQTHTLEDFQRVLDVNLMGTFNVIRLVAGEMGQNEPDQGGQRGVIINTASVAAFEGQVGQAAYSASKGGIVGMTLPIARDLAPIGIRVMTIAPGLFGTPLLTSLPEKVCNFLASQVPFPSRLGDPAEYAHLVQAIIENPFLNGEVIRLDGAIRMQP
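NADH fluorescence (ex 360/em 450 nm) read every 30 s for 4 min; activity taken as last-minus-first time point difference. Enzyme 20 nM, NAD+ 1 mM, beta-hydroxybutyryl-CoA 90 uM, pH 9.0 Tris buffer.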
PK Bst = Pyruvate Kinase | purified pyruvate kinase, luminescence ATP production; ribose 5-phosphate activator present at AC10 | Potency, µM | 1.2% of 51,000 active | AID 361, 2006; in the data active means potency below about 11 µM; inconclusive means mostly about 12 µM to 25 µM;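 the screen sought inhibitors and activators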;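 further: scaled between full activation by ribose 5 phosphate and full inhibition by luteolin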
HSD17B inh = qHTS Assay for Inhibitors of HSD17B4, hydroxysteroid (17-beta) dehydrogenase 4; 3-hydroxyacyl-CoA dehydrogenase type-2 (Homo sapiens), Q99714; recombinant HSD17B10, NADH fluorescence kinetic; Potency, µM (top dose mostly 57.1 µM), for the others: top-dose activity change, negative = inhibition, most hits filed as inhibitors; 7.6% of 75,000 active;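 further: the protocol describes HADH2 (HSD17B10) and not the HSD17B4 of the title; nearly all actives have a fitted effect of over 70% in size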
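His-tagged E. coli-expressed HADH2 at 20 nM in 100 mM Tris-HCl pH 9.0 with 0.01 % Tween-20, preincubated 15 min with compound at room temperature. Reaction with 1 mM NAD+ and 90 uM beta-hydroxybutyryl coenzyme A; NADH fluorescence (360/450 nm) read kinetically over 4 min, last minus first point.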
An asterisk follows results filed as active; i = inactive; ? = inconclusive; · = not tested or not shown; [ ] = another dose, or the depositor's remark. Unless noted, the call rests on the fitted dose curve; in most records, active means well fitted curve in the direction sought with a large enough effect; inconclusive means small, poorly fitted or top-dose-only effect, or another doubt; inactive means no such curve, though single readings can be large; an effect the other way counts as inactive or inconclusive. Unless noted, on the % scale 0 is the no-effect control and ±100 the full control effect; potency means the concentration at half of the fitted maximal effect.

SMILES	ERK AVP inh	Luciferase inh	ALOX15 inhib	HADH2 inh	PK Bst	HSD17B inh
Cc1ccc2[nH]c(=O)c(CN(CCO)C(=O)NCc3ccccc3)cc2c1	-1%	6%	2%	-2%	>57	?
O=C1NC(c2ccco2)Nc2ccccc21 (configuration not stated)	-1%	0%	-16%	?	>57	32µM*
CCOc1ccc(OCC(=O)N2CCOCC2)cc1	-3%	-1%	4%	0%	>57	6%
O=C(CC1CCS(=O)(=O)C1)Nc1ccc[nH]c1=O (configuration not stated)	12%	1%	3%	-11%	>57	25µM*
CCOc1ccc2[nH]c(=O)c(CN(Cc3ccc(C)cc3)C(=O)N3CCCC3)cc2c1	15%	4%	-12%	23%	>57	?
CCOC(=O)C1CCCN(C(=O)Cn2sc3nc(C)cc(C)c3c2=O)C1 (configuration not stated)	?	13µM*	-5%	0.25µM*	·	25µM*
O=C(Nc1scc(-c2ccccc2)c1C(=O)O)c1ccco1	-16%	-9%	-1%	-9%	·	?
CCCn1c(=O)c2[nH]c(-c3ccccc3)nc2n(CCC)c1=O	-21%	1%	3%[25.6 µM]	5%	·	32µM*
O=C(CC1Nc2ccccc2NC1=O)NC1CCCCC1 (configuration not stated)	8%	3%	-1%	15%	>57	32µM*
CC(C)C[C@@H](CC(=O)N[C@@H](CCC(=O)O)CC(=O)O)NC(=O)[C@@H]1CNCC[C@H]1NC(=O)C[C@@H](NC(=O)C[C@H](Cc1ccccc1)NC(=O)[C@@H]1CNCC[C@H]1N)C(C)C	·	·	·	13%	·	·
O=C(/N=C1\NC(=O)C(F)(C(F)(F)F)S1)NC1CCCCC1 (configuration not stated)	-9%	0%	10µM*	3.2µM*	>57	20µM*
Cn1c(-c2ccc(N)cc2)nc2ccccc21	-22%	?	?	-144%	·	20µM*
COc1ccc(-c2csc(N3CCC(C(N)=O)(N4CCCCC4)CC3)n2)cc1	25µM*	1%	-13%	-29%	>57	-3%
Cc1ccc(-n2c(N)c(C(=O)N3CCOCC3)sc2=S)cc1	-8%	0%	?	1.6µM*	>57	?
COc1cccc(CNc2ccc(S(N)(=O)=O)cc2)c1OC	-10%	-9%	9%	0%	>57	0%
O=C(c1cnccn1)N1CCC2(CC1)CN(c1ccncc1)C2	13%	0%[11.4 µM]	1%	?	·	3%
CCNc1ncc2nc(-c3ccc(F)cc3)c(=O)n(-c3ccc(OC)cc3)c2n1	-17%	2%[11.4 µM]	0%	4%	·	5%
N#C/C(=C\N1CCNC1=S)C(=O)c1ccc2ccccc2c1	-3%[11.5 µM]	1%[11.4 µM]	4%[11.4 µM]	-3%[11.4 µM]	·	-14%[11.4 µM]
COc1cc(C)cc2c(-c3c(O)cc(O)c4c3C[C@H](C)N[C@@H]4C)cc(-c3cc(-c4c(O)cc(O)c5c4C[C@H](C)N[C@@H]5C)c4cc(C)cc(OC)c4c3O)c(O)c12	-16%[11.5 µM]	1%[11.4 µM]	-18%[11.4 µM]	9%[11.4 µM]	·	-20%[11.4 µM]
CCCc1noc(-c2ccc(-c3ccccc3)cc2)n1	-16%	-21%	2%	18%	i	32µM*
CCOC(=O)CCc1c(C)nc2cc(-c3ccccc3OC)[nH]n2c1=O	6%	-4%	4%	32µM*	·	32µM*
CCCCNC(=O)C(c1ccc(OCC(=O)OC)c(C(=O)OC)c1)N(Cc1ccccn1)C(=O)CCCCCN1C(=O)NC(c2ccc(-c3ccccc3)cc2)C(C(=O)OCc2ccccc2)=C1C (configuration not stated)	-26%	·	-9%	-3%	·	13%
Cc1ccc2c(c1)N(CC(=O)NCC1COc3ccccc3O1)C(=O)CO2 (configuration not stated)	·	0%	-5%	4%	·	4%
COc1ccc(NC(=O)N2CC[C@@]3(CCCN(C(=O)c4csnn4)C3)C2)cc1	18%	1%[11.4 µM]	-8%	-4%	·	-3%
CCCC(=O)Nc1sc2c(c1C#N)CCCC2	·	-3%[25.5 µM]	·	·	>26	·
SMILES	ERK AVP inh	Luciferase inh	ALOX15 inhib	HADH2 inh	PK Bst	HSD17B inh
N=C(N)SCc1cc(Cl)cc(Cl)c1O	4%[11.5 µM]	3%[11.4 µM]	-6%[11.4 µM]	-15%[11.4 µM]	·	-5%[11.4 µM]
O=C1OCC2=C1C(c1ccc3c(c1)OCO3)Sc1ccccc1N2 (configuration not stated)	20µM*	-1%	-27%	5%	>57	-17%
C=C(C)C1COc2cc3oc(=O)ccc3cc2O1 (configuration not stated)	2%	·	7%	·	·	25µM*
Cc1cc(-c2ccccc2)nn1-c1nc2c(c(=O)[nH]c(=O)n2C)n1C	-28%	5%	7%	-7%	>57	25µM*
O=C(O)c1cccc(NC(=O)C2CC(=O)N(Cc3ccccc3)C2)c1 (configuration not stated)	3%	-2%	-4%	-3%	>57	10%
Cc1cccc(NC(=O)Cn2c(=O)n(Cc3ccco3)c(=N)c3c4c(sc32)COC(C)(C)C4)c1	-16%	0%	-6%	15%	>57	20µM*
CCC(C)C1NC(=O)C(CCNCS(=O)(=O)O)NC(=O)C(NC(=O)C(CCNCS(=O)(=O)O)NC(=O)C(NC(=O)C(CCNCS(=O)(=O)O)NC(=O)CCCCC(C)C)C(C)O)CCNC(=O)C(C(C)O)NC(=O)C(CCNCS(=O)(=O)O)NC(=O)C(CCNCS(=O)(=O)O)NC(=O)C(C(C)CC)NC1=O (configuration not stated)	20%	·	3.2µM*	·	·	?
N=C(N)SCc1nc(-c2ccc(Cl)cc2)no1	-27%[11.5 µM]	1%[11.4 µM]	8%[11.4 µM]	-8%[11.4 µM]	·	0%[11.4 µM]
O=C(OCCCCN1C(=O)c2ccccc2C1=O)c1n[nH]c2ccccc12	?	-2%	-2%	?	>57	?
CC(C)NC[C@H](O)c1ccc(O)c(O)c1	?	1%	?	0.1µM*	·	8%
CCOc1ccc2[nH]c(=O)c(CN(CCOC)C(=O)N3CCOCC3)cc2c1	-2%	-2%	3%	7%	>57	25µM*
COc1cccc2c1C(=O)c1c(O)c3c(c(O)c1C2=O)C[C@@](O)(C(=O)CO)C[C@H]3O[C@H]1C[C@@H](N)[C@H](O)[C@@H](C)O1.[W]	-10%[11.5 µM]	-2%[11.4 µM]	0%[11.4 µM]	-1%[11.4 µM]	·	-2%[11.4 µM]
FC(F)(F)c1cc(-c2ccco2)nc(NCc2cccnc2)n1	?	-2%	?	9%	>57	25µM*
Cn1c(=O)c2c(nc(CN3CCCCC3)n2Cc2c(F)cccc2Cl)n(C)c1=O	·	0%	?	?	·	32µM*
COCCNC(=O)c1cc2c(=O)n(C)c3ccccc3c2n1C	-10%	-5%	-8%	-15%	·	?
c1ccc(-c2nnc(-c3ccco3)n2-c2ccccc2)cc1	-28%	1%	-1%	8%	>57	32µM*
NCCC[C@@H](CC(=O)N[C@@H]1CCCC[C@H]1C(=O)N[C@H](CC(=O)N[C@@H](CCC(=O)O)CC(=O)O)Cc1ccccc1)NC(=O)C[C@H](CO)NC(=O)[C@@H]1CCCC[C@H]1N	·	·	·	-2%	·	·
O=C(NCCCn1ccnc1)Nc1ccc(Cl)cc1	-12%	-4%	8%	12%	>57	3%
CC(=O)OC[C@H]1O[C@@H](O/N=C(\C)CCN2CCc3nc(-c4ccccc4)c(-c4ccccc4)cc3C2)[C@H](OC(C)=O)[C@@H](OC(C)=O)[C@H]1OC(C)=O	8%[11.5 µM]	0%[11.4 µM]	5%[11.4 µM]	6%[11.4 µM]	·	2%[11.4 µM]
CCN1c2ccccc2-c2nc3ccccc3n2C1c1ccncc1 (configuration not stated)	19%	0%	-1%	12%	>57	25µM*
Cn1nnc(NC(=O)c2ccccc2F)n1	-18%	-12%	0%	0%	·	12%
